Assay outcomes: PubChem BioAssay, National Center for Advancing Translational Sciences (NCATS)
This is a sample that favours compounds with a hit; in the whole collection about 7.9% have one here.
SW480 rereplic: DNA re-replication induction in SW480 cells | Potency, µM (series often up to 46.1 µM), for the others: top-dose re-replication activation, hits mostly activators | SW480 DNA re-replication, Hoechst DNA content imaging, 48 h | AID 624297 | hit rate 1.8% among 340,000; also: % of control where 0% means no effect; nearly all actives have a fitted effect of over 55% in size
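Treated cells incubate 48 hr (37 C, 5% CO2), are stained 40 min with Hoechst, and nuclear fluorescence is enumerated; a rise in nuclei with high DNA signal marks re-replication.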
HT1080NT lethal: kills 2HG-producing HT-1080-NT fibrosarcoma cells; HT-1080-NT fibrosarcoma viability, CellTiter-Glo ATP luminescence, 48 h; Potency, µM (highest dose often 46.1 µM), inactives show at the highest dose activity, negative = less viability, most hits filed as cytotoxic; hit rate 1.6% among 360,000;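 also: NT is the 2HG producing partner of a matched IDH1 knockdown line; 0% = DMSO-treated cells and -100% = media-only wells without cells; nearly all actives have a fitted effect of over 55% in size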
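Compounds were tested in concentration-response format on HT-1080-NT cells for 48 hours at 37 degrees C. Cell viability came from CellTiter-Glo luminescence; curves were classified by r2, response magnitude and activity.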
HT1080 IDH1KD tx: kills HT-1080 cells with IDH1 knockdown; HT-1080 IDH1 knockdown viability, ATP luminescence, 48 h; hit rate 2% among 360,000; AID 686971; Potency, µM (titrated, usually from 46.1 µM), for the others: at the highest dose activity, negative = toxicity, most hits filed as cytotoxic;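 also: 0% = DMSO wells and -100% = cell-free medium wells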
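Using the IDH1-knockdown HT-1080 line run in the same batch and compound series as the NT line, viability after 48 h at 37 °C was determined by CellTiter-Glo luminescence and expressed as % activity.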
KB-3-1 tox: kills parental KB-3-1 adenocarcinoma cells; KB-3-1 viability, CellTiter-Glo ATP luminescence, 72 h; Potency, µM (doses to about 46.1 µM), actives largely listed as cytotoxic; hit rate 1.4% among 400,000; AID 1347075; also: % is scaled to controls: 0 for no effect and ±100 for the full control effect; nearly all actives have a fitted effect of over 60% in size
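72 h, 37 °C compound treatment of KB-3-1 parental cells; CellTiter-Glo added, 10 min, luminescence read. Data corrected against DMSO-only plates and normalized before curve fitting.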
MCF10A rerep: induces DNA re-replication in MCF 10a normal breast cells. Potency, µM (titrated, usually from 46.1 µM), for inactives: at the highest dose activity, positive = re-replication, actives largely listed as activators. hit rate 2.9% among 350,000. MCF 10A DNA re-replication, Hoechst nuclear intensity, 48 h; also: % of control where 0% means no effect; nearly all actives have a fitted effect of over 50% in size
KB-V1 cytotox: KB-V1 MDR subline cytotoxicity; KB-V1 MDR cells viability, CellTiter-Glo, 72 h; Potency, µM (titrated, usually from 46.1 µM), actives largely listed as cytotoxic; hit rate 3.4% among 400,000; AID 1347076; also: % is scaled to controls: 0 for no effect and ±100 for the full control effect; nearly all actives have a fitted effect of over 60% in size
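qHTS viability screen in drug-selected KB-V1 MDR cells: 72 h compound treatment at 37 degrees C, ATP luminescence end point.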
The depositor's hits bear a star; i = inactive; u = inconclusive; x = no result given. Calls follow the shape of the dose curve; as a rule, active = well fitted curve in the direction sought with a large enough effect; inconclusive = small, poorly fitted or top-dose-only effect, or another doubt; inactive = no such curve, though single readings can be large; an effect the other way counts as inactive or inconclusive. Potency is read from the fitted curve at half-maximal effect.

SMILES	SW480 rereplic	HT1080NT lethal	HT1080 IDH1KD tx	KB-3-1 tox	MCF10A rerep	KB-V1 cytotox
CC[n+]1c(/C=C2\C=C(C)CC(C)C2)sc2ccccc21 (stereo not given)	2%	u	u	i	23µM*	i
CCOc1ccc(-c2cc(C(=O)NCCc3ccc(OC)c(OC)c3)[nH]n2)cc1	x	x	x	i	x	i
O=C1C=C(c2ccc3[nH]ccc3c2)C[C@@H](c2ccc(F)cc2)C1	2%	-3%	-18%	u	21µM*	i
O=C(NCc1ccco1)c1cc2nc(C3CC3)cc(C(F)(F)F)n2n1	-1%	-7%	-9%	i	6%	u
Cc1ccc(NC(=O)CN2CCN(S(=O)(=O)c3ccc(C(C)C)cc3)CC2)cc1F	x	x	x	i	x	u
C/C(=N\NC(=O)c1ccc(CN(C)S(=O)(=O)c2ccc(C)cc2)cc1)c1ccc(OC(F)F)cc1	-16%	-18%	-29%	10µM*	u	2.6µM*
COc1cc(NC(=O)c2cc(-c3cccc(O)c3)on2)cc(OC)c1OC	-3%	u	u	12µM*	13%	i
COc1cc(C(=O)OCC(=O)Nc2ccc(SC(F)F)cc2)cc(OC)c1OC	-19%	-7%	1%	i	0%	15µM*
Cc1cccc(C(=O)Nc2ccc(C(=O)/C=C/c3ccncc3)cc2)c1	u	u	u	u	u	i
O=[N+]([O-])c1cccc(-c2nnc(-c3ccccc3)o2)c1	-4%	20%	27%	i	u	i
COc1ccc([C@H]2CC(=O)C=C(c3ccc4c(c3)sc3ccccc34)C2)cc1	-1%	8%	1%	i	13%	i
CCOC(=O)/C(=C/c1ccc(OC(F)F)cc1)C1=Nn2c(nnc2-c2ccc(Cl)cc2)SC1	7.3µM*	3.3µM*	3.7µM*	u	3.7µM*	u
c1ccc(NCc2cccnc2)cc1	-4%	-5%	0%	i	-5%	i
O=C(N/N=C/c1cc(Br)cc(Br)c1O)c1cccc(S(=O)(=O)N2CCOCC2)c1	0.65µM*	-26%	u	u	-2%	i
COC(=O)c1ccc2nc(Nc3nc4ccc(F)cc4s3)sc2c1	u	u	u	i	u	i
CCn1c(Cn2nnc(-c3ccccc3)n2)nnc1SCc1ccc(Cl)c(Cl)c1	21%	u	u	u	u	23µM*
Cn1nnnc1SCc1ccc(C(=O)Nc2nccs2)cc1	-3%	u	1%	i	u	i
Cc1nc(-c2ccc(NC(=O)C(C)(C)C)cc2)c(-c2ccccc2)o1	-6%	3%	5%	i	0%	i
C=CCOc1ccc(C(=O)/C=C2/C(=O)Nc3ccccc32)cc1	u	u	u	i	u	i
Cc1occc1-c1nnc(SCC(=O)NC(C)(C)C)n1C(C)c1ccccc1 (stereo not given)	2%	-11%	-1%	i	-2%	i
O=C(Nc1c(F)c(F)c(F)c(F)c1F)NC1CCCCC1	4%	-22%	0%	i	2%	16µM*
COc1ccc(-c2csc(C(C)(O)c3ccc(F)c(F)c3)n2)cn1 (stereo not given)	x	u	u	i	x	i
CC(=O)c1ccc(NS(=O)(=O)c2ccc3ccccc3c2)cc1	-11%	6%	-1%	i	7%	16µM*
CCc1ccc(-c2cc(C)no2)cc1S(=O)(=O)N1CCOc2ccccc21	26%	u	u	i	u	21µM*
CCCc1cnc2c(c1SCc1cccc(F)c1)c(=O)n(C)c(=O)n2C	x	x	x	i	x	i
SMILES	SW480 rereplic	HT1080NT lethal	HT1080 IDH1KD tx	KB-3-1 tox	MCF10A rerep	KB-V1 cytotox
O=C1C=C(Nc2cccc3cccnc23)c2ccccc2C1=O	7.3µM*	u	2.1µM*	5.8µM*	3.7µM*	5.8µM*
O=C(COC(=O)c1c2c(nc3ccccc13)/C(=C/c1cccc([N+](=O)[O-])c1)CCC2)NC1CCS(=O)(=O)C1 (stereo not given)	x	-26%	u	u	u	23µM*
CS(=O)(=O)Nc1cccc(C(=O)CC2(O)C(=O)Nc3ccccc32)c1 (stereo not given)	-14%	-6%	-6%	i	2%	i
CCOC(=O)c1c(C)[nH]c(C2=NNC(=Nc3cccc(Cl)c3)SC2)c1C	21µM*	x	x	x	6.5µM*	x
O=C(N/N=C/c1ccc([N+](=O)[O-])o1)c1cn2ccc3ccccc3c2n1	21µM*	-16%	3%	i	u	i
CCCCC1CCC(C(=O)Nc2ccc(N3CCOCC3)cc2N2CCOCC2)CC1 (stereo not given)	-24%	17%	10%	i	1%	i
COc1ccc(N2CCOCC2)c(NC(=O)COc2cccc(C)c2)c1	-4%	6%	0%	i	-1%	13µM*
CC(C)OP(=O)(OC(C)C)/C(C=O)=N\Nc1ccc([N+](=O)[O-])cc1	-15%	21µM*	16µM*	u	0%	i
O=C(O)c1c(-c2ccc(Cl)cc2)cn2ccccc12	18µM*	12%	10%	i	u	i
Cc1nc([N+](=O)[O-])cn1CC(O)c1ccc2c(c1)OCCCO2 (stereo not given)	x	x	x	i	x	i
CCn1c2ccccc2c2nc3cc(OC)c(OC)cc3nc21	18µM*	u	u	u	2.9µM*	2.1µM*
COc1ccc(C2C(C#N)=C(N)OC3=C2C(=O)CC(C)C3)c(OC)c1OC (stereo not given)	-9%	3%	6%	i	5%	i
O=C(Nc1ccc(N2CCN(c3ccc(F)cc3)CC2)c(C(=O)O)c1)c1ccccc1F	x	x	x	i	x	i
O=C(CN1C(=O)S/C(=C\c2ccccc2F)C1=O)NC1C=CS(=O)(=O)C1 (stereo not given)	u	0%	-17%	i	12%	i
Cc1ccc(-c2cc(-c3ccccc3)c3c(N)c(S(C)(=O)=O)sc3n2)cc1	12µM*	u	-13%	u	u	u
Cc1ccc(CCNC(=O)c2cc3sccc3n2Cc2ccc(C)cc2)cc1	x	x	x	i	x	i
O=C(Cc1ccc(Cl)cc1)Nc1ccc(SC(F)F)cc1	-35%	-1%	-7%	u	u	21µM*
CCN(CC)Cc1c(O)c(Cl)cc2c(C)c(C)c(=O)oc12	-24%	2%	1%	i	u	i
CCOc1ccc(S(=O)(=O)n2nc(C)c(S(=O)(=O)N3CCCCCC3)c2C)cc1	x	x	x	i	x	i
Cc1oc(-c2ccc(C(=O)NCc3cccc(F)c3)cc2)nc1COc1ccccc1	x	x	x	i	x	i
CCc1ccc(NC(=O)C(CC)Sc2nc3cc4c(cc3c(=O)n2Cc2ccco2)OCO4)cc1 (stereo not given)	u	-22%	-20%	u	18µM*	u
